Source: PubChem BioAssay AID1421 (Emory University Molecular Libraries Screening Center, 2008)
Screen size: about 1,300 compounds; about 140 (11%) were called active. The rule behind the calls is not given here. These entries were drawn from the full list. Entries with a potency or affinity are not part of this list.

These compounds were tested against Prostaglandin E2 receptor EP2 subtype (Homo sapiens) (UniProt P43116) (assay: compounds shifting PGE2 potency at EP2 – cell-based, human EP2, PGE2 EC50 shift, dose response (AID 1421)). Details: EP2-expressing cells, PGE2 EC50 shift by compound; at 20 µM.
Prostaglandin E2 receptor EP2 subtype (Homo sapiens), sequence (P43116 whole entry, looked up): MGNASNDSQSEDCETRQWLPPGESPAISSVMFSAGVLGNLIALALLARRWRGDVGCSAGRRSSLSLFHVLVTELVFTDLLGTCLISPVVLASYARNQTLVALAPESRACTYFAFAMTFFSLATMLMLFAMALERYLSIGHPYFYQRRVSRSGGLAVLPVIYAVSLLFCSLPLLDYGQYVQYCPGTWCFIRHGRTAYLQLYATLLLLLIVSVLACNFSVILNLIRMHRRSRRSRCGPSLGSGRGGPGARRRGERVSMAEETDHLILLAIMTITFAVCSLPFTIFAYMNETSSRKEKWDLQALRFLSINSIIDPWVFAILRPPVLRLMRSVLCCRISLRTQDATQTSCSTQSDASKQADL

PGE2 EC50 with compound, inactive:
CC(=O)N1N=C2/C(=C/c3ccccc3)CCCC2C1c1ccccc1 (stereo not drawn) 0.44 nM
CCN=C1S/C(=C\c2ccc(O)c(OCC)c2)C(=O)N1CC 0.39 nM
CCCCOP(=O)(OCCCC)C(Nc1ccccc1)c1ccc2c(c1)OCO2 (stereo not drawn) 0.36 nM
CC(C)N(CCNC(=O)c1oc(=O)c2ccccc2c1-c1ccccc1)Cc1ccco1 0.81 nM
Oc1ccc(/C=N/N(Cc2ccccc2)c2ccccc2)cc1 0.73 nM
C/C(=N\N(Cc1ccccc1)c1ccccc1)c1cccnc1 0.37 nM
c1ccc(-c2ccccc2-c2nc(-c3cccnc3)no2)cc1 0.05 nM
Cc1scc(-c2n[nH]c(=S)n2Cc2ccccc2)c1C 0.54 nM
COc1ccc(N2CCN(c3nc4c(c(=O)n(C)c(=O)n4C)n3Cc3ccccc3)CC2)cc1 0.9 nM
Cc1cc(NC(=O)C2=C(O)c3ccccc3S(=O)(=O)N2C)no1 0.77 nM
Cc1ccccc1NC1=C(C(=O)c2ccccc2)N(C)S(=O)(=O)c2ccccc21 0.78 nM
CCOC(=O)CC(=O)CSc1nc(-c2ccc3c(c2)OCO3)cc(C(F)(F)F)c1C#N 1.22 nM
Cc1noc(C)c1CSc1nc2ccccc2c(=O)n1-c1ccc(F)cc1F 0.51 nM
Cc1noc(C)c1CSc1nc2ccccc2c(=O)n1-c1ccc(Cl)cc1 0.51 nM
CSc1nc(Oc2ccccc2)c2sccc2n1 0.62 nM
CCOC(=O)n1c(=O)n(Cc2ccc(Cl)c(Cl)c2)c2ccccc21 0.31 nM
COC(=O)c1cc(Br)c(=O)n(-c2nccs2)c1 17 nM
C=C(C)COc1ccc2c(c1)CC[C@@H]1[C@H]3C/C(=N/O)C(=O)[C@]3(C)CC[C@@H]21 0.41 nM
Cc1cccc(OC(=O)c2sc(Cl)nc2C)c1 0.61 nM
Cc1noc(C)c1CSc1ncnc2sc(C)c(C)c12 0.35 nM
O=C(Nc1ccc2c(c1)OCO2)c1cccc2c1C(=O)N(C1CCCCC1)C2 0.58 nM
CCc1nc(N2CCC(C)CC2)c2oc3ccccc3c2n1 0.32 nM
CCOP(=O)(OCC)c1nc(-c2cccc3ccccc23)oc1N1CCCCC1 0.42 nM
O=C(c1ccc2c(c1)OCO2)N(Cc1cccs1)C1(C(=O)NC2CCCCC2)CCCCC1 0.42 nM
O=C(COc1ccc(Br)cc1)Nc1ccc(-c2nnc(-c3ccco3)o2)cc1 0.53 nM
Cc1ccc2nc(N3CCC(C(=O)O)CC3)nc(-c3ccccc3)c2c1 0.5 nM
CN(C)Cc1ccccc1Sc1cccc2ccccc12 0.37 nM
Cc1ccc(-n2c(Cc3cccc4ccccc34)n[nH]c2=S)c(C)c1 0.39 nM
Cc1ccnc(SCC(=O)n2c3c(c4ccccc42)CC(C)CC3)n1 (stereo not drawn) 0.26 nM
COc1ccccc1-c1nnc(SCC(=O)c2ccc(C3CCCCC3)cc2)n1Cc1ccco1 0.46 nM
O=C(CN1CCN(Cc2ccccc2)CC1)Nc1ccccc1-c1ccccc1 0.83 nM
CCOC(=O)C1=NN(c2cccc(C)c2)C2(S1)SC(C(C)=O)=C(C)N2c1ccccc1 (stereo not drawn) 0.51 nM
Cc1ccccc1-n1c(Cn2c(=O)sc3ccccc32)nnc1SCC(=O)N1CCCC1 0.82 nM
Cc1cc(C)c2nc(N3CCCN(C(=O)c4ccco4)CC3)c(C#N)cc2c1 0.66 nM
COc1ccc(C2CC(c3cccs3)=NN2C(=O)c2ccc(Br)o2)cc1 (stereo not drawn) 0.71 nM
O=C1C2C3c4ccccc4C(c4ccccc43)C2c2nc3ccccc3n21 (stereo not drawn) 0.5 nM
COc1cc(C)c(NC(c2ccccc2)c2ccccc2)cc1OC 0.74 nM
c1ccc(-c2csc3ncnc(N4CCc5ccccc5C4)c23)cc1 0.28 nM
O=C(O)CCCCCCCCCCCc1ccccc1 0.7 nM
CCOC(=O)C(Cc1ccccc1)(NC(C)=O)C(=O)OCC 1.39 nM
O=c1c(O)c(-c2ccccc2)oc2ccc3occc3c12 0.43 nM
CCCCc1n[nH]c(=S)n1Cc1ccc(Cl)cc1 0.62 nM
CCCCc1ccc(-n2c(Cc3cccs3)n[nH]c2=S)cc1 0.6 nM
Cc1onc(-c2ccccc2)c1C(=O)N(Cc1ccco1)Cc1cccs1 0.49 nM
Cc1sc2ncnc(N(C)Cc3cccs3)c2c1C 0.78 nM
COc1cccc2[nH]c3c(N4CCCCC4)ncnc3c12 54.6 nM
O=C(c1cc2sccc2n1Cc1ccc(F)cc1)N1CCCc2ccccc21 0.27 nM
Cc1ccc(-c2nc3ccccc3nc2Cl)cc1 0.45 nM
CCOC(=O)c1c(NC(=O)CSC(=S)N(C)C)sc(C)c1C 0.55 nM
CCCOP(=O)(OCCC)C(Nc1cccc(C(F)(F)F)c1)c1ccc(C)cc1 (stereo not drawn) 0.23 nM
CCOP(=O)(OCC)c1nc(-c2cccc3ccccc23)oc1NCCc1ccc(OC)cc1 0.72 nM
CCOP(=O)(OCC)c1nc(-c2cccc3ccccc23)oc1NCc1ccccc1 0.31 nM
CCOC(=O)c1c(NC(=O)CN2C(=O)NC3(CCCCCC3)C2=O)sc(C)c1-c1ccc(C)cc1 0.74 nM
CCOP(=O)(OCC)c1nc(-c2ccc(C)cc2)oc1NCc1ccccc1 0.46 nM
Cc1ccccc1Nc1c(-c2ccccn2)nc2ccccn12 0.67 nM
COC(=O)c1cc2ccsc2n1Cc1ccccc1F 0.49 nM
CSc1nc(Sc2ccccc2Cl)c2ccccc2n1 0.41 nM
CCOC(=O)c1ccccc1NC(=O)CSc1ncc(C(=O)OCC)c(N)n1 0.55 nM
Cc1ccc(S(=O)(=O)n2c3ccc(F)cc3c3nc(C)sc32)cc1 0.2 nM
C=CCn1c(SCC(N)=O)nc(C)cc1=O 0.82 nM
C=CCn1c(SCc2c(C)noc2C)nc2sc(C)c(C)c2c1=O 0.57 nM
CC(=O)Nc1ccc(C2=NN(c3ccccc3)C(c3cccs3)C2)cc1 (stereo not drawn) 0.32 nM
CCCCCn1c(CN2CCN(c3cc(Cl)ccc3C)CC2)nc2c1c(=O)[nH]c(=O)n2C 1.94 nM
Brc1ccc(Cn2c(-c3cncs3)nc3ccccc32)cc1 0.43 nM
Cc1ccccc1OCc1nc2ccccc2c(=O)n1/N=C/c1ccco1 0.61 nM
CCn1c2ccccc2c2cc(/C=N/n3c(C)nnc3C)ccc21 0.04 nM
CN(c1ccccc1)C1CCCCC1NS(=O)(=O)c1ccc(Cl)cc1 (stereo not drawn) 0.38 nM
N#CCSc1nc2c(c(C3CC=CCC3)c1C#N)CCC2 (stereo not drawn) 0.5 nM
CN(CC(=O)Nc1ccccc1-c1ccccc1)Cc1ccccc1Cl 0.6 nM
CSc1ccccc1NC(=O)COc1ccc(Cl)cc1C 0.35 nM
C(=N\N1CCN(C2c3ccccc3-c3ccccc32)CC1)/c1cccnc1 0.43 nM
COC(=O)c1c(NC(NC(=O)C(C)C)C(Cl)(Cl)Cl)sc2c1CCCC2 (stereo not drawn) 0.51 nM
O=C(O)CSc1cc(-c2ccccc2)nc2ccccc12 1.19 nM
N/C(CSc1nc(-c2ccccc2)c(-c2ccccc2)o1)=N\O 0.37 nM
C=CCC(=O)OCCCCCCOc1ccc(C(=O)O)cc1 0.73 nM
CC(C)Oc1ccc(/C=C(/NC(=O)c2ccccc2)C(=O)NCCC(=O)O)cc1 0.98 nM
Cc1ccc(C(=O)OCC(=O)Nc2ccccc2Sc2ccccc2)cc1C 0.26 nM
CN(/N=C/C=C/c1ccccc1)C1=NS(=O)(=O)c2ccccc21 0.14 nM
CCC(C)(C)n1nnnc1C(c1ccncc1)N1CCC(Cc2ccccc2)CC1 (stereo not drawn) 1.27 nM
CC1(c2cc([N+](=O)[O-])cc([N+](=O)[O-])c2)CC(C)(C)N(C(=O)c2ccccc2)c2ccccc21 (stereo not drawn) 0.35 nM
CC1=CC(C)(C)N(S(=O)(=O)c2ccc(C)cc2)c2cc(C)ccc21 0.39 nM
CCOP(=O)(OCC)c1nc(-c2ccccc2)oc1NCc1ccccc1 0.36 nM
O=C(O)c1cccc(NN=C2c3ccccc3-c3ccccc32)c1 0.74 nM
O=c1c2oc3ccccc3c2[nH]c(=S)n1-c1ccccc1 1.48 nM
CN=C1CC(SC)=C1c1ccc(C)cc1 2.68 nM
Cc1cc(O)c(C=O)c2c1C(=O)Oc1c(C)c(O)c3c(c1O2)C(O)OC3=O (stereo not drawn) 0.42 nM
O=C(NNc1ccc([N+](=O)[O-])cc1[N+](=O)[O-])C1C2CCCCC21 (stereo not drawn) 1.49 nM
CCOC(=O)C1=C(C)N(C)C(C)=C(C(=O)OCC)C1c1ccsc1 0.71 nM
O=C(Oc1ccc(-c2nccc(-c3ccccn3)n2)cc1)c1cccc(C(F)(F)F)c1 1.38 nM
FC(F)(F)c1cccc(-c2cc3ccccc3nc2N2CCCC2)c1 0.54 nM
CCCCOc1cc(C)nc(NCc2ccccc2)n1 0.31 nM
COc1cnc(SCc2c(Cl)cccc2Cl)nc1Cl 0.18 nM
COC(=O)CSc1nc2c(c(C3CC=CCC3)c1C#N)CCC2 (stereo not drawn) 0.61 nM
